Compound activity deposited in PubChem by National Center for Advancing Translational Sciences (NCATS).
HT1080-NT tox: kills 2HG-producing HT-1080-NT fibrosarcoma cells; HT-1080-NT fibrosarcoma viability, CellTiter-Glo ATP luminescence, 48 h; Potency, µM (top dose mostly 46.1 µM), without a hit: at the highest dose activity, negative = less viability, usual class: cytotoxic; actives 1.6% (n = 360,000);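 note: NT is the 2HG producing partner of a matched IDH1 knockdown line; 0% = DMSO-treated cells and -100% = media-only wells without cells; nearly all actives have a fitted effect of over 55% in size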
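Viability by CellTiter-Glo luminescence after 48 h compound exposure at 37C of HT-1080-NT cells (750/well, RPMI, 5% FBS). % activity scaled between DMSO wells and medium-only wells, then curve-fitted and categorized by curve class.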
HT1080 IDH1KD tx: toxicity to HT-1080 IDH1 knockdown cells (counter line); HT-1080 IDH1 knockdown viability, ATP luminescence, 48 h; Potency, µM (series often up to 46.1 µM), inactives show at the top dose activity, negative = toxicity, actives largely listed as cytotoxic; actives 2% (n = 360,000); AID 686971;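 note: 0% = DMSO wells and -100% = cell-free medium wells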
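After a 2 h attachment period, IDH1KD HT-1080 cells took pin-transferred compound for 48 h at 37 °C; ATP-based luminescence after 10 min room-temperature reagent incubation reported viability.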
DT40 TDP1 no CPT: qHTS for Inhibitors of human tyrosyl-DNA phosphodiesterase 1 (TDP1): qHTS in cells in absence of CPT; DT40 Tdp1-/- hTDP1 cells, no CPT, ATP luminescence, 48 h; Potency, µM (doses to about 46.2 µM), without a hit: at the top dose activity change, negative = growth inhibition, most hits filed as inhibitors; actives 15% (n = 420,000); AID 686978, 2013; note: % is set by controls: 0 for no effect and ±100 for the full control effect; nearly all actives have a fitted effect of over 55% in size
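Cells were dispensed at 400 per well, compounds added by pin tool, plates incubated ≥48 hr at 37 °C, then CellTiter-Glo added for 30 min at room temperature before luminescence reading. Line: DT40 Tdp1-/- complemented with hTDP1; camptothecin omitted.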
TGFb inhibitor: inhibitors of TGF-b signaling; HepG2 CAGA-GFP TGF-b/SMAD3 reporter, GFP fluorescence, 18 h; TGF-beta stimulated, 500 pg/mL final; Potency, µM (series often up to 46.1 µM), inactives show at the highest dose activity, negative = inhibition, usual class: inhibitors; actives 1.2% (n = 410,000); note: % is set by controls: 0 for no effect and ±100 for the full control effect; nearly all actives have a fitted effect of over 65% in size
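Using HEPG2 CAGA-GFP reporter cells at 1000 cells/well, we pinned test compounds, stimulated with recombinant TGF-beta (500 pg/mL final) and measured total well GFP after 18 h.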
DT40 TDP1 CPT: DT40-hTDP1 cell growth loss with CPT. Potency, µM (series often up to 46.2 µM), without a hit: top-dose activity change, negative = growth inhibition, hits mostly inhibitors. actives 12% (n = 420,000). AID 686979. chicken DT40 Tdp1-/-;hTDP1 cells + 20 nM CPT, ATP luminescence, 48 h; note: % is set by controls: 0 for no effect and ±100 for the full control effect; nearly all actives have a fitted effect of over 55% in size
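Chicken DT40 Tdp1-/- cells complemented with human TDP1, 400 cells/well, exposed to compounds plus 20 nM camptothecin for at least 48 h at 37 C; viability read as ATP content by CellTiter-Glo luminescence.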
HepG2 viability: HepG2 cytotoxicity, counter-screen for TGF-b inhibitors | HepG2 CAGA-GFP viability, ATP luminescence, 18 h | Potency, µM (doses to about 46.1 µM), for the others: at the top dose activity change, negative = cytotoxicity, usual class: cytotoxic | actives 0.76% (n = 410,000)
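HepG2 CAGA-GFP cells (1000/well, DMEM with 1% FBS) received compound, then TGF-beta at 500 pg/mL final, and were incubated 18 hours at 37 degrees C. Viability was read by CellTiter-Glo luminescence. Media-only wells were set as complete cell-killing and DMSO as no toxicity.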
Numbers without * were called inactive; ! = a repeat was not active. Only some compounds are listed: those with a hit (about 17% of all), similar ones and a draw of the others. Calls come from the whole dose curve; as a rule, active = well fitted curve in the direction sought with a large enough effect; inconclusive = small, poorly fitted or top-dose-only effect, or another doubt; inactive = no such curve, though single readings can be large; an effect the other way counts as inactive or inconclusive. Potency is the fitted concentration of half-maximal effect.

Screening COCCN(C(=O)CCc1ccccc1OC)c1nnc(-c2cccnc2)s1 returned HT1080-NT tox 1%, HT1080 IDH1KD tx 4%, DT40 TDP1 no CPT inconclusive, TGFb inhibitor -2%, DT40 TDP1 CPT inconclusive and HepG2 viability 0%.
For COc1ccc(S(=O)(=O)N(C(=O)c2ccncc2)c2ccc3oc(C)c(C(C)=O)c3c2)cc1 the results were DT40 TDP1 no CPT 2.3µM*, TGFb inhibitor inconclusive, DT40 TDP1 CPT 3.7µM* and HepG2 viability -25%.
Cc1nn(C)c(C)c1S(=O)(=O)N(CC(=O)N1CCN(c2ccccc2)CC1)c1ccc(C(C)C)cc1 was read as DT40 TDP1 no CPT 16µM*, TGFb inhibitor inconclusive, DT40 TDP1 CPT 16µM* and HepG2 viability -9%.
Screening CC(C)N1C/C(=C/c2ccsc2)C(=O)/C(=C/c2ccsc2)C1 returned HT1080-NT tox inconclusive, HT1080 IDH1KD tx inconclusive, DT40 TDP1 no CPT 5.8µM*, TGFb inhibitor 7.9µM*, DT40 TDP1 CPT 2.9µM* and HepG2 viability -33%.
C#CCCC(=O)c1ccccc1/C=[N+](\[O-])c1ccccc1 was read as HT1080-NT tox 0%, HT1080 IDH1KD tx 1%, DT40 TDP1 no CPT inconclusive, TGFb inhibitor -12%, DT40 TDP1 CPT inconclusive and HepG2 viability -38%.
`CC(=O)N1CCN(c2ccc(NC(=O)c3ccc4c(c3)OCCO4)cc2Cl)CC1` gave HT1080-NT tox -21%, HT1080 IDH1KD tx -20%, DT40 TDP1 no CPT inconclusive, TGFb inhibitor 2%, DT40 TDP1 CPT inconclusive and HepG2 viability -11%.
CCN(C(=O)COC(=O)c1cccc2ccccc12)c1c(N)n(Cc2ccccc2)c(=O)[nH]c1=O was read as HT1080-NT tox -6%, HT1080 IDH1KD tx -4%, DT40 TDP1 no CPT 0%, TGFb inhibitor -17%, DT40 TDP1 CPT -20% and HepG2 viability -9%.
For CCc1nc2ccc(C(=O)NCCCN3CCCC3=O)cn2c1N(CC)Cc1cccc(Br)c1 the results were HT1080-NT tox -19%, HT1080 IDH1KD tx 0%, DT40 TDP1 no CPT inconclusive, TGFb inhibitor 4%, DT40 TDP1 CPT 21µM* and HepG2 viability -2%.
For CCn1cc2nc(SCc3ccccc3)n(Cc3ccc(C)cc3)c(=O)c2n1 the results were DT40 TDP1 no CPT 10µM*, TGFb inhibitor -2%, DT40 TDP1 CPT 16µM* and HepG2 viability -19%.
`O=C(O)CC(C(=O)Nc1ccc(Cl)cc1)N1CCCCCC1` (configuration not stated) gave HT1080-NT tox -1%, HT1080 IDH1KD tx 3%, DT40 TDP1 no CPT 10%, TGFb inhibitor -2%, DT40 TDP1 CPT 4% and HepG2 viability 0%.
`N#Cc1nc(-c2ccco2)oc1N1CCCC1` gave HT1080-NT tox 3%, HT1080 IDH1KD tx 0%, DT40 TDP1 no CPT -1%, TGFb inhibitor 6%, DT40 TDP1 CPT 5% and HepG2 viability -4%.
Screening O=C(CNC(=O)c1ccc2c(c1)OCO2)N/N=C/c1cccc([N+](=O)[O-])c1 returned HT1080-NT tox 16%, HT1080 IDH1KD tx 16%, DT40 TDP1 no CPT -29%, TGFb inhibitor -10%, DT40 TDP1 CPT -6% and HepG2 viability 2%.
Screening CCCN(CCC)CCNC(=O)Cn1cnc2sc(C)c(S(=O)(=O)N3CCN(c4ccccc4OC)CC3)c2c1=O returned DT40 TDP1 no CPT 15µM*, TGFb inhibitor -22%, DT40 TDP1 CPT inconclusive and HepG2 viability -11%.
`CCOC(=O)c1c(C)n(-c2ccccc2)c2ccc(OC(=O)COc3ccccc3)cc12` gave DT40 TDP1 no CPT -14%, TGFb inhibitor -5%, DT40 TDP1 CPT inconclusive and HepG2 viability -27%.
